HepG2 tox: kills HepG2 cells in TGF-b inhibitor counter-screen. HepG2 CAGA-GFP viability, ATP luminescence, 18 h. 410,000 tested, 0.76% active. Potency, µM (top dose mostly 46.1 µM), for the others: top-dose activity change, negative = cytotoxicity, usual class: cytotoxic
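CellTiter-Glo luminescence gave cytotoxicity after 18 hours at 37 degrees C. The cells were HepG2 CAGA-GFP in 1% FBS DMEM, stimulated with 500 pg/mL TGF-beta after compound addition. %Activity was normalised to no-cell wells (complete cell-killing) and DMSO (no toxicity), and curves were fitted and classified.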
TGFb SMAD3 inh: blocks TGF-b signaling | 410,000 tested, 1.2% active | AID 588855 | Potency, µM (doses to about 46.1 µM), without a hit: top-dose activity, negative = inhibition, hits mostly inhibitors | HepG2 CAGA-GFP TGF-b/SMAD3 reporter, GFP fluorescence, 18 h; TGF-beta stimulated, 500 pg/mL final; also: % is scaled to controls: 0 for no effect and ±100 for the full control effect; nearly all actives have a fitted effect of over 65% in size
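HEPG2 CAGA-GFP reporter cells (1000/well, DMEM with 1% FBS) received compounds, then recombinant TGF-beta at 500 pg/mL final for 18 hours at 37 degrees C. Per-cell GFP summed per well was normalised to unstimulated and stimulated DMSO controls before curve fitting.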
DT40 TDP1 CPT: growth inhibition of DT40 Tdp1-/-;hTDP1 cells with camptothecin (screen for TDP1 inhibitors); AID 686979; chicken DT40 Tdp1-/-;hTDP1 cells + 20 nM CPT, ATP luminescence, 48 h; Potency, µM (doses to about 46.2 µM), for inactives: at the highest dose activity change, negative = growth inhibition, most hits filed as inhibitors; 420,000 tested, 12% active; also: % is scaled to controls: 0 for no effect and ±100 for the full control effect; nearly all actives have a fitted effect of over 55% in size
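Chicken DT40 Tdp1-/- cells complemented with human TDP1, 400 cells/well, exposed to compounds plus 20 nM camptothecin for at least 48 h at 37 C; viability read as ATP content by CellTiter-Glo luminescence.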
HT1080-NT tox: kills 2HG-producing HT-1080-NT fibrosarcoma cells; HT-1080-NT fibrosarcoma viability, CellTiter-Glo ATP luminescence, 48 h; Potency, µM (top dose mostly 46.1 µM), for the others: at the highest dose activity, negative = less viability, actives largely listed as cytotoxic; 360,000 tested, 1.6% active; AID 686970;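 also: NT is the 2HG producing partner of a matched IDH1 knockdown line; 0% = DMSO-treated cells and -100% = media-only wells without cells; nearly all actives have a fitted effect of over 55% in size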
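Compounds were tested in concentration-response format on HT-1080-NT cells for 48 hours at 37 degrees C. Cell viability came from CellTiter-Glo luminescence; curves were classified by r2, response magnitude and activity.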
HT1080 IDH1KD tx: kills HT-1080 cells with IDH1 knockdown; HT-1080 IDH1 knockdown viability, ATP luminescence, 48 h; Potency, µM (top dose mostly 46.1 µM), for the others: top-dose activity, negative = toxicity, usual class: cytotoxic; 360,000 tested, 2% active; AID 686971;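 also: 0% = DMSO wells and -100% = cell-free medium wells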
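Assay cells: HT-1080 with IDH1 knockdown, 750 per well, RPMI/5% FBS. Exposure: 48 h at 37 °C following 2 h pre-incubation. Read: CellTiter-Glo luminescence; fitted concentration-response, curve class assigned.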
TDP1 cell noCPT: qHTS for Inhibitors of human tyrosyl-DNA phosphodiesterase 1 (TDP1): qHTS in cells in absence of CPT; DT40 Tdp1-/- hTDP1 cells, no CPT, ATP luminescence, 48 h; Potency, µM (highest dose often 46.2 µM), without a hit: top-dose activity change, negative = growth inhibition, hits mostly inhibitors; 420,000 tested, 15% active; AID 686978, 2013; also: % is scaled to controls: 0 for no effect and ±100 for the full control effect; nearly all actives have a fitted effect of over 55% in size
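Growth kinetics read by CellTiter-Glo luminescence after ≥48 hr at 37 °C. Cells: DT40 Tdp1-/- stably carrying human TDP1, 400 per well, compound exposure in the absence of CPT (DMSO vehicle).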
* = called active by the depositor; ? = inconclusive; . = no result given. Sampled rows, rich in hits. Any-hit rate of the full collection: about 17%. Calls follow the shape of the dose curve; as a rule, active = well fitted curve in the direction sought with a large enough effect; inconclusive = small, poorly fitted or top-dose-only effect, or another doubt; inactive = no such curve, though single readings can be large; an effect the other way counts as inactive or inconclusive. Potency is read from the fitted curve at half-maximal effect.

SMILES | HepG2 tox | TGFb SMAD3 inh | DT40 TDP1 CPT | HT1080-NT tox | HT1080 IDH1KD tx | TDP1 cell noCPT
CC(=O)C1=C(c2ccc(Cl)c(Cl)c2)N(C(C)=O)n2c(nnc2C2CCCCC2)S1 | -2.8% | -6.6% | ? | . | . | -26.5%
CCN(C(=O)Cn1cnc2c1c(=O)n(C)c(=O)n2C)C1CCCCC1 | 7.5% | 0.0% | -3.2% | -4.9% | -0.3% | 18.0%
COc1ccc(-n2ccnc2SCC(=O)NC2CCCC2)cc1 | 3.2% | -6.5% | -27.4% | 4.3% | 1.0% | -0.3%
COc1ccccc1NC(=O)CCNC(=O)c1ccc(C)cc1 | 13.9% | 2.4% | 6.8% | 2.0% | 3.6% | 8.5%
CCCCCCCCCC1NC(C(=O)O)Cc2c1[nH]c1ccccc21 (stereo unspecified) | -23.5% | -16.1% | -5.4% | -7.6% | -0.8% | -28.0%
O=C(O)CC/C(=N/NC(=O)c1cn(-c2ccccc2)nc1-c1ccccc1)C(=O)O | 13.8% | 2.9% | ? | -6.0% | -1.1% | ?
Cc1cc(Br)ccc1NC(=O)CNC(=O)Cn1ncc(Cl)c(Cl)c1=O | -9.3% | -11.0% | 4.11µM* | 3.66µM* | 2.59µM* | 3.66µM*
c1ccc(C2Nc3ccccc3Oc3ccccc32)cc1 (stereo unspecified) | -29.3% | 4.7% | -18.2% | -27.2% | -22.5% | -14.0%
Cc1cc(O)c(CN2CCN(S(=O)(=O)c3cccs3)CC2)cc1C(C)C | -16.6% | ? | 23.1µM* | -16.1% | -14.0% | ?
CCOC(=O)c1c(NC(C)=O)c2c3c(sc2n1Cc1cccc(Cl)c1)CCCC3 | 1.7% | . | ? | . | . | 14.6µM*
CC1(C)Cc2c(c(N3CCOCC3)nc3sc4c(NCCN)ncnc4c23)CO1 | -10.8% | -11.0% | ? | ? | ? | ?
CCCCN1C(=O)c2ccc(C(=O)Nc3ccc(C)c(S(=O)(=O)N(C)C)c3)cc2C1=O | -19.1% | -22.8% | ? | -12.0% | -12.4% | 16.4µM*
CCCOc1ccc(-c2nn(-c3ccccc3)cc2C2NC(=O)NC(C)=C2C(=O)OC)cc1 (stereo unspecified) | -29.1% | ? | ? | . | . | 16.4µM*
COc1ccc(NC(=O)c2cc(-c3cc(Cl)ccc3C)n[nH]2)cn1 | -49.7% | 4.1% | 23.1µM* | -26.3% | ? | ?
CCOc1ccc(Cc2c(Cl)nc(SC)nc2N(C)C)cc1 | -6.8% | ? | 18.4µM* | ? | ? | 16.4µM*
CC(=O)c1cccc(NC(=O)c2oc3c(c2C)-c2nn(Cc4ccc(Cl)cc4)cc2CC3)c1 | -32.3% | -10.8% | ? | . | . | 25.9µM*
Cc1ccc(S(=O)(=O)NCCCNS(=O)(=O)c2ccccc2)cc1 | -5.9% | -4.7% | -6.7% | -2.3% | -0.8% | -16.4%
COC(=O)c1ccccc1NC(=O)CCC(=O)N1CCOc2ccccc21 | 2.8% | -0.4% | -20.4% | . | . | -28.9%
Cc1cccc(C)c1OCc1nc2ccccc2c(=O)n1/N=C/c1c[nH]c2ccccc12 | 3.7% | -21.7% | 20.6µM* | -23.4% | ? | ?
COc1ccc(CCNC(=O)COc2coc(CN3c4ccccc4CC3C)cc2=O)cc1OC (stereo unspecified) | -3.0% | -6.8% | ? | 0.4% | 0.5% | 16.4µM*
CC12CCC(=O)N1C(C(=O)Nc1nc(-c3cc(F)ccc3F)cs1)CS2 (stereo unspecified) | -18.4% | -13.7% | -0.9% | -18.7% | -6.5% | ?
CCc1nc2c(OCc3ccc(C(=O)N(C)C)cc3)cccn2c1N(C=O)Cc1ccccc1 | 5.3% | 0.4% | ? | 6.0% | 0.0% | -16.5%
CCc1ccc(CCC(=O)Nc2sc3c(c2C#N)CCCC3)o1 | -1.3% | -35.4% | 5.01µM* | 3.98µM* | 4.47µM* | 3.55µM*
Cc1cc(Cl)cc(C)c1OCCOCCNCc1ccccc1 | 14.1µM* | ? | 23.1µM* | ? | -28.0% | ?
COc1cc(C(=O)NCC(=O)N/N=C/c2ccc(-c3ccc([N+](=O)[O-])cc3)o2)cc(OC)c1OC | -1.0% | ? | ? | -22.0% | -26.9% | 20.6µM*
SMILES | HepG2 tox | TGFb SMAD3 inh | DT40 TDP1 CPT | HT1080-NT tox | HT1080 IDH1KD tx | TDP1 cell noCPT
O=c1c(S(=O)(=O)c2ccccc2)cn(Cc2ccc(F)cc2)c2cc(N3CCCC3)c(F)cc12 | 7.3% | 12.0% | -2.0% | . | . | -9.4%
O=C(NC(=S)Nc1ccc(CN2CCCCC2)cc1)c1cc2ccccc2o1 | -2.2% | 0.3% | 23.1µM* | -0.5% | 11.7% | 20.6µM*
CN(C)c1cc(NC(=O)CNC(C)(C)CC(C)(C)C)c2ccccc2n1 | -4.2% | -3.0% | ? | ? | ? | 16.4µM*
CCOC(=O)[C@]12CCC=C1N(Cc1ccccc1)C(=O)[C@H](CC(=O)NCCC(C)C)C2 | . | . | 20.6µM* | 21.6% | 8.2% | ?
C[C@H]1CN(S(=O)(=O)c2c(F)cccc2F)CCN1S(=O)(=O)c1ccc2c(c1)OCCO2 | -13.4% | -21.4% | . | . | . | .
CO[C@H]1[C@H](NC(=O)c2cccc(F)c2)c2ccccc2C12CCN(Cc1ccco1)CC2 | . | . | -2.5% | . | . | -15.9%
CCN(CC(=O)Nc1cccc(OC)c1)CC(=O)Nc1ccc(C)cc1Cl | 5.3% | ? | ? | 15.3% | 10.9% | ?
CC1CCc2cc(F)ccc2N1S(=O)(=O)c1ccc(F)cc1 (stereo unspecified) | -15.6% | -1.0% | -2.5% | 0.4% | 1.6% | ?
CCc1ccc(NC(=O)C(=O)NCCOc2ccccc2Cl)cc1 | 7.1% | 17.8% | 16.4µM* | ? | -27.4% | 23.1µM*
O=C(O)c1ccc(S(=O)(=O)c2ccc([N+](=O)[O-])cc2[N+](=O)[O-])cc1 | -7.1% | -12.3% | 20.6µM* | -4.3% | -7.4% | ?
Cc1cc(C)nc(-n2nc(C)cc2NC(=O)CNC(C)c2ccccc2)n1 (stereo unspecified) | 4.5% | -2.1% | ? | 8.5% | 5.5% | 20.6µM*
Cc1cccc(C(=O)Nc2nnc(S(=O)(=O)N(C)c3ccccc3C)s2)c1 | -36.8% | 0.0% | -18.4% | . | . | -26.9%
COc1cc(OC)c2c(-c3ccccc3)cc(=O)oc2c1C(CCN1CCCCC1)c1ccc2c(c1)OCO2 (stereo unspecified) | -26.3% | ? | 9.2µM* | 1.3% | -14.4% | 7.31µM*
COc1ccc(OC)c(NC(=O)COc2coc(CN3CCc4ccccc43)cc2=O)c1 | 6.8% | ? | ? | -7.3% | -13.8% | 16.4µM*
Cc1cc(C)cc(OCC(=O)N/N=C/c2ccc([N+](=O)[O-])o2)c1 | -95.7% | ? | -89.0% | -9.9% | -11.9% | ?
C=C1C(=O)[C@]23C[C@H]1CC[C@H]2[C@]1(C)[C@@H](OC(C)=O)CC[C@@](C)(C(=O)O)[C@H]1C[C@@H]3O | -79.4% | 5.62µM* | 1.03µM* | 6.51µM* | 5.8µM* | 1.03µM*

Screens as filed in PubChem.
